# Bioassay records as filed in PubChem.
# PPC-1+TRAIL kill – compounds killing PPC-1 cancer cells with TRAIL present, primary screen, TRAIL potentiator project, ATPLite luminescence, uHTS. PPC-1 cells + TRAIL, ATPLite viability luminescence. cell killing (% activity), % at 4 µM or 5 µM. actives 0.41% (n = 220,000). AID 1443, 2008;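 active = cell killing above 50% in the first pass at 4 µM, then a duplicate retest at 5 µM averaging 50% or more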;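 note: plate controls were cells with TRAIL plus DMSO for no effect and medium-only wells lacking cells for full effect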
# C8 TRAIL sens – viability loss with TRAIL in NB7+C8 cells, primary screen, TRAIL sensitizer project, cell-based, ATPlite luminescence; inhibition (viability loss, TRAIL sensitization), % at 10 µM; actives 1% (n = 360,000); AID 624354, 2012;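 active = compounds causing at least 50% loss of cell viability in the single-dose screen, relative to plate controls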
# SENP6 block – SENP6 protease inhibitors, primary screen, biochemical, luminescence, uHTS. AID 2599, 2010. actives 1.8% (n = 330,000). Sentrin-specific protease 6 (Homo sapiens), Q9GZR1. inhibition, % at 10 µM. Recombinant SENP6 catalytic domain, aminoluciferin luminescence;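 active = inhibition above about 50% at the single tested dose, limit read from the data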;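 note: plate controls were DMSO wells with enzyme for no effect and DMSO wells lacking enzyme for full effect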
# Target sequence (Q9GZR1 628-1112 limits assumed): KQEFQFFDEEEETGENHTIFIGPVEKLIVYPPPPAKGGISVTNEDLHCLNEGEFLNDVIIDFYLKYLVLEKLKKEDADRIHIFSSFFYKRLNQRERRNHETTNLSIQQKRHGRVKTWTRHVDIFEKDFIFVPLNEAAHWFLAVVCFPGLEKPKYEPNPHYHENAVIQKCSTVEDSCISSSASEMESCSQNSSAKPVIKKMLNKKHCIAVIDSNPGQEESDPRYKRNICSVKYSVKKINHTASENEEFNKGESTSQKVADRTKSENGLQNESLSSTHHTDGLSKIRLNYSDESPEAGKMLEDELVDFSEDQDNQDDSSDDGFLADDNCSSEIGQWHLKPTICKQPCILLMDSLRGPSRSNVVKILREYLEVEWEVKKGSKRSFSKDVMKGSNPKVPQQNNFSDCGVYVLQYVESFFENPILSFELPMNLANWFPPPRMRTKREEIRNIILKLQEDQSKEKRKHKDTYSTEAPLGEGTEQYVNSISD
# SENP7 block – SENP7 protease inhibitors, primary screen, biochemical, luminescence, uHTS; recombinant SENP7, Z-RLRGG-aminoluciferin luminescence, 40 min; inhibition, % at 5 µM; actives 1.5% (n = 330,000);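 active = inhibition above about 50% at the single test dose, limit read from the data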;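 note: plate controls were DMSO with enzyme for no effect and no enzyme buffer wells for full effect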
# SENP8 block-1 – SENP8 protease inhibitors, primary screen, biochemical, luminescence; Sentrin-specific protease 8 (Homo sapiens), Q96LD8; purified SENP8, Z-RLRGG-aminoluciferin cleavage; actives 1.2% (n = 330,000); inhibition, % at 10 µM; AID 2540, 2010; in the data active = inhibition above about 50%
# SENP8 block-2 – human SENP8 protease inhibitors, primary screen, biochemical, fluorescence, Nedd8 protein substrate, uHTS | inhibition, % at 20 µM | Sentrin-specific protease 8 (Homo sapiens), Q96LD8 | recombinant SENP8 | actives 0.64% (n = 360,000); in the data active = inhibition mostly above about 40%, no sharp cut-off; inactive = mostly below about 27%
# SENP8 confirm – SENP8 protease inhibitors, retest, confirmation, biochemical, luminescence, single concentration; shares compounds with SENP7 block; Recombinant SENP8, Z-RLRGG-aminoluciferin luminescence, 60 min; inhibition, % at 12.5 µM; actives 40% (n = 6,200);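 active = mean inhibition across replicates above about 50%, limit read from the data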
# SENP6 conf – SENP6 protease inhibitors, confirmation, biochemical, luminescence, single concentration | shares compounds with SENP7 block | recombinant SENP6, Z-RLRGG-aminoluciferin luminescence | inhibition, % at 12.5 µM | actives 58% (n = 6,200)
# SENP7 conf – SENP7 protease inhibitors, retest, confirmation, biochemical, luminescence, single concentration. shares compounds with SENP7 block. recombinant SENP7, Z-RLRGG-aminoluciferin luminescence, 40 min. inhibition, % at 12.5 µM. actives 69% (n = 6,200). AID 488917, 2010
# Casp3 SENP sel – caspase-3 protease inhibitors, confirmation, selectivity assay for SENP inhibitor project, biochemical, single concentration; actives 60% (n = 6,200); inhibition, % at 12.5 µM; purified caspase-3, Z-DEVD-aminoluciferin luminescence, 60 min; shares compounds with SENP7 block; AID 488918, 2010;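 active = mean inhibition above about 50%, limit read from the data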;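 note: plate controls were enzyme with DMSO for no effect and wells without caspase-3 for full effect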
# SENP luc ctr – luminescence interference (SENP counter-screen). shares compounds with SENP7 block. Pre-incubated SENP8/Z-RLRGG-aminoluciferin, luciferase luminescence interference. inhibition, % at 12.5 µM. actives 39% (n = 6,200);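 active = mean inhibition above about 50% when retested at one dose, limit read from the data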;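 note: plate controls were DMSO wells with completed reaction for no effect and substrate without enzyme for full effect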
# An asterisk follows results filed as active; i = inactive; / = no result shown. A selection: hits, their analogues and other compounds. The true share with any hit is near 3%.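 Rule for the calls, unless noted: active = mean inhibition above about 50% in the one-dose retest (limit read from the data); inactive = the rest.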
SMILES,PPC-1+TRAIL kill,C8 TRAIL sens,SENP6 block,SENP7 block,SENP8 block-1,SENP8 block-2,SENP8 confirm,SENP6 conf,SENP7 conf,Casp3 SENP sel,SENP luc ctr
COc1ccc(OC)c(/C=N/NC(=O)CNC(=O)c2ccc(S(=O)(=O)N3CCOCC3)cc2)c1,1,4,2,8,0,9,/,/,/,/,/
O=C(N/N=C/c1ccccc1Cl)c1n[nH]c2c1CCCC2,42,41,69*,98*,86*,11,-10,-2,-2,26,-14
C=CCn1c2ccccc2c(=O)c2cc(C#Cc3ccccn3)ccc21,/,43,72*,43,56*,-498,61*,66*,82*,40,32
CN(C)c1ccc(/C=N/N2C(=O)c3ccccc3C2=O)cc1,7,10,-3,91*,72*,26,28,71*,61*,51*,18
O=C1NC(=S)N/C1=C/c1cc2c(cc1[N+](=O)[O-])OCO2,/,1,64*,26,75*,-106,13,63*,24,4,0
COc1c(Cl)cccc1-c1cn2ccc(C)cc2n1,30,45,90*,94*,84*,-367,90*,91*,100*,90*,30
CCc1ncc(CN2CCC(C(=O)Nc3cccc(-c4cscn4)c3)CC2)cn1,/,0,-12,9,-4,8,/,/,/,/,/
Cc1c(NC(=O)C(C)OC(=O)CCc2c[nH]c3ccccc23)c(=O)n(-c2ccccc2)n1C (centres undefined),/,3,-12,-9,-5,11,/,/,/,/,/
COC(=O)c1ccc(COC(=O)C2CCN(S(=O)(=O)c3c(C)cc(C)cc3C)CC2)o1,/,-13,/,/,/,-8,/,/,/,/,/
COc1ccc2cc(C(c3nnnn3C(C)(C)C)N3CCc4ccccc4C3)c(=O)[nH]c2c1 (centres undefined),9,/,38,29,18,/,/,/,/,/,/
Cc1nn(S(=O)(=O)c2ccccc2)c(C)c1S(=O)(=O)N1CCOCC1,/,-12,41,8,5,-4,/,/,/,/,/
COc1ccc(NC(=O)c2cc3ccccc3oc2=O)cc1,/,50,/,/,/,28,/,/,/,/,/
COc1cc(OC)cc(N2C(=O)CSCC2=O)c1,9,-5,1,5,3,6,/,/,/,/,/
Cc1cc(C)nc(NC(=O)/C=C/c2ccc3c(c2)OCO3)c1,56*,64*,86*,90*,71*,-255,12,73*,100*,88*,52*
COC(=O)c1ccc(CC(=O)c2nc3ccccc3s2)cc1,7,-12,92*,4,79*,30,6,17,16,4,1
COc1ccc(C(=O)Nc2cc(OC)c(NC(=O)Nc3ccccc3)cc2OC)cc1,/,6,/,/,/,-14,/,/,/,/,/
COCCNC(=O)C1CCCN(Cc2ccccc2-c2ccccc2)CC1 (centres undefined),/,-10,/,/,/,15,/,/,/,/,/
